# Measurements taken from PubChem BioAssay AID1347426 (Functional Genomics Laboratory (NCATS/FGL), 2020).
# The campaign covered roughly 31,000 sequences. About 1,400 (4.5%) were called active. The sample as a whole holds a higher share of actives than the screen did. A number with no mark means an inactive call.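 The calls were made as follows: active = median seed-adjusted z-score above 1 or below -1; inactive = the rest.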
# Assay: Novel Modifiers of Survival Motor Neuron (SMN) Protein: Gene Identification via Genome-wide siRNA Screen;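 also: luminescence tracks full-length SMN protein made from the SMN2 reporter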
# Settings: HEK293T SMN2-luciferase reporter, siRNA knockdown, 72 h; actives lie on both sides
# Method in brief: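 HEK293T cells stably expressing an SMN2 splicing/cDNA-luciferase reporter were reverse-transfected with a druggable-genome siRNA library and read by luminescence at 72 hours; hits defined by MAD score above 1.0 or below -1.0.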
row,Sequence,median seed-adjusted z-score
1,GCAGCACGAAGGAUACUGATT against ABCA4,-1.09 (active)
2,ACUGCAAUCUGUUGCCCAATT against CLIC5,0
3,CGACUACCCAUACUCUCCATT against CDC34,0
4,CCUCAUUGAUCAUCACCGATT against ZNF567,-0.114
5,GAGAGGUACCAGACCAUGATT against POLM,-1.55 (active)
6,GGAGCGAAAUGUUCAGGUUTT against PSPH,-0.518
7,UCUACGACGUGGACGGUAATT against RCVRN,0.562
8,AAACAUUAUUUACCAUUCATT against ZNF439,-0.26
9,CCCAUUUCGGACUCCAAAATT against IRX3,-0.285
10,GGUUAAAGGUUAUGGUCCATT against PROSC,0.173
11,UGGUGCUGUUGGUAAAACATT against CDC42,-0.0938
12,GACAGUCACUGAGCAUAGATT against PKD1L2,-1.17 (active)
13,GGAGCCUUGUUGAUCCUUATT against FRAP1,-1.02 (active)
14,AGUUAGAGGUAGCAUUAUATT against FZD5,-0.129
15,CCCAAUCCCUAUUUGAGAATT against ADRA1D,-0.18
16,CAUCAGUCAUAAUGCCUAUTT against MAP1D,0.155
17,GCAUACAUCAUGACCGUCATT against DUSP22,0
18,GCUGUAGCCUUGAUGCCUATT against INMT,0.863
19,GGAUCACGAUGAAGACAAATT against CTSL3,1.07 (active)
20,CGCUCUACCUGAUCUGCUATT against SLC43A2,-0.202
21,GGUCUGUACUGGGAUUCAUTT against PKD2L2,-0.0723
22,CUCAUUGAGUUGGACAAAUTT against RHOU,-1.44 (active)
23,GGCCCUUGGCCUUACUAUGTT against ACSM2B,-0.0401

row,Sequence,median seed-adjusted z-score
1,CGAUCGAGUGGAUGAAGAATT against MMP24,-1.28 (active)
2,GAUCAACUGUGGAAAUAUUTT against KISS1R,-0.299
3,CAGUGACUAUGAGAGUGUATT against SCARB2,-0.244
4,GGACAUCGCUAAACAGUUATT against TBC1D1,-0.359
5,GAACUUUUGGGACCAAAUATT against NME5,0.393
6,GUUCUACCGUGGACAGCAATT against CLCN1,0.314
7,GGACCAACCCAGAAUCGUATT against MAOB,0
8,GGGAUUGAGUUAAAACUAUTT against SOX7,-0.387
9,GGUUAUGUAGUAACGAGUUTT against ALS2,0
10,GAUUUUCACUUGCAACUCATT against PDP2,-0.0726
11,GCAAGAGAGUCUCAAAUUUTT against EVX1,1 (active)
12,UGGUCUCAAUGACAGUAGATT against SNRPB,-3.17 (active)
13,GCACCAGGAUAUGUCUUAATT against YY1AP1,0.0453
14,GCAGCUCUGAGAACGGCAATT against ARHGEF1,-0.0658
15,CGACACUUUCUAUCGACAATT against UBA3,0.605
16,GCAUCAGCUUCGAUGAGUATT against S100A16,0.24
17,CCACCAACGAAUACGUCUATT against PRKCSH,-0.0512
18,GGACUGAUUGGACUCCCAUTT against TNFRSF11A,-0.0833
19,GGAGUUAGCACUAACAUAATT against NUP98,0.168
20,GCUACUUACAGGUACCGUATT against PDCD11,-0.335
21,CCAUUGUCUUCCACCGAAATT against RAN,-3.09 (active)
22,GGUAAGGCCUUAUAAUGUATT against KHK,0
23,CCUUCAUUAAUGAGUCAUATT against ZNF426,0.2

row,Sequence,median seed-adjusted z-score
1,CAGAAGUCGUAGUCAUGAATT against RBM39,-1.82 (active)
2,GCAUUUUGCAUAUCCACCATT against TRMT12,0.352
3,CUGGAUGAGGUGUACCUUATT against XPNPEP1,-1.5 (active)
4,GCCUUCGAGUUCCUUGUUUTT against COX6B2,-0.544
5,ACAUCGAGUCAGAUCUUCATT against SLC11A1,-0.516
6,CAUUAGAUCUGUGAUUAGATT against MCOLN3,-0.09
7,GGAAGAAAUUAGCUAAAAATT against MKI67IP,0.426
8,ACCUGAGUGUGAACCUCUATT against GDPD5,-0.0618
9,GUAUCUCAACAUCAAACUATT against LSM2,-1.48 (active)
10,GAUAGAUCGUUUUAAGAGATT against MST4,0.343
11,GAUUCCGUCUAAUCCUAGATT against C5,0.153
12,ACAAUGAAGUUCUCCCUGATT against PCGF1,0.508
13,GGAAUGUGCUGGUCGGAGATT against TIE1,0.0629
14,CGAUCAUUACCUCUCCAGATT against ARHGEF4,0.332
15,GCCUCCACGGAAGAUGUAATT against ZNF746,0.1
16,GAUUCGCAGUUUAGAUGUUTT against PRKAA2,-0.194
17,UCCACUGCCCAAUAAAUAUTT against PYDC1,-1.44 (active)
18,CGCCUACACUCCUACGUGUTT against ZDHHC24,-0.695
19,CAGAGAAACGAGUCUUUAATT against ST6GALNAC5,-0.0321
20,CCUAUGAUCCAACACCAUATT against GMPPA,0.619
21,GAGACGAGGAGGAAACUUUTT against DDX27,-0.131
22,GUGUCGAGCUUGCAACUGUTT against LAMC2,-0.186
23,GCUCCUCGUUUGUAGAAGATT against SLIT3,-0.453
